Structures can show the parent of a compound that is named as a salt.

The subject of this assay is Escherichia coli IAI1. The experiment in a line: fold change of Cadaverine concentration vs plate DMSO controls (fold change (ratio)); higher = more amine produced, active = hit call of the paper (significant change in both replicates, either direction). Conditions: incubation time: 27 h, anaerobic, 37 °C. An outline of the steps:
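Each value is the fold change relative to DMSO-only wells on the same plate. Four gut bacterial strains were grown anaerobically in mGAM at 37 °C for 27 h in 80 µL wells, starting at OD 0.1 before a 1:1 dilution, with compounds at 20 µM final (sweeteners 50 µM). Whole cultures were extracted with cold acetonitrile/methanol containing 0.1% formic acid, centrifuged, and amines were quantified by LC–triple-quadrupole MS (dynamic MRM) against external calibration curves with within-batch drift correction. Values are means of 2 biological replicates.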
With `CC(N)(Cc1ccc(O)c(O)c1)C(=O)O` (centres undefined) [(L) Methyldopa] (20 µM), the “fold change of Cadaverine concentration” value was 0.965 (inactive).
Next, `CN[C@@H]1[C@H](O[C@H]2[C@H](O[C@H]3[C@H](O)[C@@H](O)[C@H](N=C(N)N)[C@@H](O)[C@@H]3N=C(N)N)O[C@@H](C)[C@]2(O)C=O)O[C@@H](CO)[C@H](O)[C@H]1O` [Streptomycin sulfate] (20 µM): 1.03 (inactive); `CCOC(=O)c1ccc(OC(=O)CCCCCNC(=N)N)cc1` [Gabexate mesilate] (20 µM): 0.998 (inactive); `NS(=O)(=O)c1cc(C(=O)O)c(NCc2ccco2)cc1Cl` [Furosemide] (20 µM): 0.995 (inactive).
Regarding `CC(C)(Oc1ccc(Cl)cc1)C(=O)O` [Clofibric acid] (20 µM), the “fold change of Cadaverine concentration” value was 1 (inactive).
With `Cc1ccc(C(C)NC(=O)[C@@H](NC(=O)OC(C)C)C(C)C)cc1` (some centres undefined) (20 µM) the figure was 1.03 (inactive); with `COC(c1ccccc1)(c1ccccc1)[C@H](Oc1nc(C)cc(C)n1)C(=O)O` [Ambrisentan] (20 µM), 0.985 (inactive); with `CN1CCN(CCCN2c3ccccc3Sc3ccc(C(F)(F)F)cc32)CC1` [Trifluoperazine dihydrochloride] (20 µM), 1.05 (inactive).
Turning to `C[N+](C)(CCOc1ccccc1)Cc1ccccc1.O=C([O-])c1cc2ccccc2cc1O` [Bephenium hydroxynaphthoate] (20 µM), the “fold change of Cadaverine concentration” value is 1.51 (active).
Next, `c1ccc2cc3c(ccc4ccccc43)cc2c1` [Benz[a]anthracene] (20 µM): 0.963 (inactive); `C[C@H]1C[C@H]2[C@@H]3CCC4=CC(=O)C=C[C@]4(C)[C@@]3(F)[C@@H](O)C[C@]2(C)[C@@]1(O)C(=O)CO` [Betamethasone] (20 µM): 1.04 (inactive); `NC[C@H]1O[C@H](O[C@H]2[C@H](O[C@@H]3O[C@H](CO)[C@@H](O)[C@H]3O)[C@@H](O)[C@H](N)C[C@@H]2N)[C@H](N)[C@@H](O)[C@@H]1O` [Ribostamycin sulfate salt] (20 µM): 0.963 (inactive).
With `CCOC(=O)C1=C[C@]2(CC)CCCN3CCc4c(n1c1ccccc41)[C@@H]32` [Vinpocetine] (20 µM) the figure was 1.02 (inactive).
With `CCOC1O[C@H]([C@@H](COCc2ccccc2)OCc2ccccc2)[C@H](OCc2ccccc2)[C@H]1O` (some centres undefined) [Tribenoside] (20 µM) the figure was 1.01 (inactive); with `NCCCC[C@H](N[C@@H](CCc1ccccc1)C(=O)O)C(=O)N1CCC[C@H]1C(=O)O` [Lisinopril] (20 µM), 1.04 (inactive); with `CC(C)(C)NC[C@H](O)c1ccc(O)c(CO)c1` [Levalbuterol hydrochloride] (20 µM), 0.974 (inactive).
In the case of `O=C(CCCl)NCc1ccccc1` [Beclamide] (20 µM), the “fold change of Cadaverine concentration” value was 1.04 (inactive).
Next, `Cc1onc(-c2ccccc2Cl)c1C(=O)N[C@@H]1C(=O)N2[C@@H]1SC(C)(C)[C@@H]2C(=O)O` [Cloxacillin sodium salt] (20 µM): 0.999 (inactive).
Next, `CCN1CCCC1CNC(=O)c1cc(S(N)(=O)=O)ccc1OC` (centres undefined) [Sulpiride] (20 µM): 1.03 (inactive); `CCOc1ccc(NC(N)=O)cc1` [(4-Ethoxyphenyl)urea] (50 µM): 1.11 (inactive).
With `O=C1OC(CN2CCOCC2)CN1/N=C/c1ccc([N+](=O)[O-])o1` (centres undefined) [Furaltadone hydrochloride] (20 µM) the figure was 1.7 (active); with `Cc1cc(N)c2ccccc2[n+]1CCCCCCCCCC[n+]1c(C)cc(N)c2ccccc21` [Dequalinium dichloride] (20 µM), 0.968 (inactive); with `Cc1ccc(C(=O)c2ccc(CC(=O)O)n2C)cc1` [Tolmetin sodium salt dihydrate] (20 µM), 1 (inactive).
Take `CCCSc1nc(N[C@@H]2C[C@H]2c2ccc(F)c(F)c2)c2nnn([C@@H]3C[C@H](OCCO)[C@@H](O)[C@H]3O)c2n1` [Ticagrelor] (20 µM): the “fold change of Cadaverine concentration” value was 1.07 (inactive).
With `CNc1ncnc2c1ncn2[C@@H]1O[C@H](CO)[C@@H](O)[C@H]1O` [N6-methyladenosine] (20 µM) the figure was 0.987 (inactive); with `Cc1c(N(C)CS(=O)(=O)O)c(=O)n(-c2ccccc2)n1C` [Dipyrone sodium salt] (20 µM), 0.991 (inactive); with `CN(c1nccc(=O)[nH]1)C1CCN(c2nc3ccccc3n2Cc2ccc(F)cc2)CC1` [Mizolastine] (20 µM), 0.977 (inactive).
Turning to `CC(CN(C)C)C(C)(O)Cc1ccc(Cl)cc1` (centres undefined) [Clobutinol hydrochloride] (20 µM), the “fold change of Cadaverine concentration” value was 0.965 (inactive).
Next, `Oc1c(Cl)cc(Cl)c2cccnc12` [Chloroxine] (20 µM): 1.31 (active); `CC(=O)OCC(=O)[C@@]1(O)CC[C@H]2[C@@H]3CCC4=CC(=O)CC[C@]4(C)[C@@]3(F)[C@@H](O)C[C@@]21C` [Fludrocortisone acetate] (20 µM): 1.02 (inactive).
Consider `CC1=C(C(=O)O)N2C(=O)[C@@H](NC(=O)[C@H](N)c3ccc(O)cc3)[C@H]2SC1` [Cefadroxil] (20 µM), for which the “fold change of Cadaverine concentration” value is 1.02 (inactive).
Next, `OC[C@H]1O[C@@](CO)(O[C@H]2O[C@H](CO)[C@@H](O)[C@H](O)[C@H]2O)[C@@H](O)[C@@H]1O` [Sucrose] (50 µM): 0.964 (inactive).
With `CCN(CC)CCOC(=O)C(c1ccccc1)C1CCCCC1` (centres undefined) [Drofenine hydrochloride] (20 µM) the figure was 1.04 (inactive).
For the compound `CN(C)CCCN1c2ccccc2Sc2ccccc21` [Promazine hydrochloride] (20 µM), the “fold change of Cadaverine concentration” value is 1.03 (inactive).
Turning to `CCc1cccc(CC)c1NC(=O)CN(CC(=O)O)CC(=O)O` [Etifenin] (20 µM), the “fold change of Cadaverine concentration” value is 0.987 (inactive).
`CC(Cc1cccc(C(F)(F)F)c1)NCCOC(=O)c1ccccc1` (centres undefined) [Benfluorex] (20 µM): the “fold change of Cadaverine concentration” value is 0.975 (inactive).
For `Cn1c(=O)c2c(ncn2C)n(C)c1=O` [Caffeine] (20 µM), the “fold change of Cadaverine concentration” value was 1.03 (inactive).
With `O=c1[nH]c(=O)n([C@H]2C[C@H](O)[C@@H](CO)O2)cc1C(F)(F)F` [Trifluridine] (20 µM) the figure was 1.04 (inactive); with `CCOC(=O)NNc1nncc2ccccc12` [Todralazine hydrochloride] (20 µM), 1.04 (inactive).

(Values after the supplement of paper PMC12494721.)
